Drawing on paper PMC7862700, “An all-to-all approach to the identification of sequence-specific readers for epigenetic DNA modifications on cytosine”, this text covers binding signal for one sequence.

Assay in all cases: DAPPL (digital affinity profiling via proximity ligation, sequencing); 10 mM Tris-HCl pH 7.5, 50 mM NaCl, 1 mM DTT, 4% glycerol, room temperature, 30 min; GST-TFs on glutathione beads, 16-mer random dsDNA library, 0.1% formaldehyde crosslink after washing; high values mean tight binding
Common to all, as to settings: protein: recombinant; tags: N-terminal GST; dsDNA, one strand shown

One assay addresses T1, FLI1 (Homo sapiens, UniProt Q01543 1-452).
T1 sequence: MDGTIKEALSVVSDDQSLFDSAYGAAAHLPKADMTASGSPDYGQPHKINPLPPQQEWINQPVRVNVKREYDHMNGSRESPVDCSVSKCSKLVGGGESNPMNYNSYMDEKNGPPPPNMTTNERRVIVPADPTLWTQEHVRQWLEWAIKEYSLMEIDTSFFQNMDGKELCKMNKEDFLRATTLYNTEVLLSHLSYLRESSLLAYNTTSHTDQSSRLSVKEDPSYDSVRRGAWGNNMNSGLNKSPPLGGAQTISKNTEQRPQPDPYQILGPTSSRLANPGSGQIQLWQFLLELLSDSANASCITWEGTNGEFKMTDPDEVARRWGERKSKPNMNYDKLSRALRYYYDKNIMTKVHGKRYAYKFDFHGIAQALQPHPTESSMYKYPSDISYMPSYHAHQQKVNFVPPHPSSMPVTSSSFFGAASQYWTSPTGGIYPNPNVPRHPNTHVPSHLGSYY
Put shortly: (§1)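 After expression in yeast as GST fusions, human transcription factors were bound to glutathione beads, DNA-barcoded and mixed with a tag-only sample. The pools were incubated with 200 nmole of a 16-mer random double-stranded DNA library in Tris/NaCl/DTT/glycerol buffer (30 min, room temperature), washed and crosslinked with 0.1% formaldehyde. Proximity ligation with BsaI/T4 ligase ran for 1 h at 37 °C, before PCR amplification and sequencing on an Illumina NextSeq500. Binding signal is a hexamer's read frequency for a factor divided by its frequency for the tag-only sample.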

In a further assay the target is T2, ELK1 (Homo sapiens, UniProt P19419 1-428).
T2 sequence: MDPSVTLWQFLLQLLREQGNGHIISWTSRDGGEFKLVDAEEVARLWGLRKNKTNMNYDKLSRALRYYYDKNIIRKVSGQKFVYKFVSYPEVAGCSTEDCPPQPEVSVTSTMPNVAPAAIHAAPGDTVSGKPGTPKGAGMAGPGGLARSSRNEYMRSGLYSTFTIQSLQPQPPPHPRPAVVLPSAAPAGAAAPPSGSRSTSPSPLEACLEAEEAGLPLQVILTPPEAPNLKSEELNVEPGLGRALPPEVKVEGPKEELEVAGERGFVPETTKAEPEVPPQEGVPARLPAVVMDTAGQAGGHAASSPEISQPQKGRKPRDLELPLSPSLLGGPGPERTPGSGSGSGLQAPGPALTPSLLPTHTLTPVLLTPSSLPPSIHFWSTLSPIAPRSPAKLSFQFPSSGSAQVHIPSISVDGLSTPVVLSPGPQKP
In short, it runs like this: as §1

The target in the next assay is T3, GABPA (Homo sapiens, UniProt Q06546 1-454).
T3 sequence: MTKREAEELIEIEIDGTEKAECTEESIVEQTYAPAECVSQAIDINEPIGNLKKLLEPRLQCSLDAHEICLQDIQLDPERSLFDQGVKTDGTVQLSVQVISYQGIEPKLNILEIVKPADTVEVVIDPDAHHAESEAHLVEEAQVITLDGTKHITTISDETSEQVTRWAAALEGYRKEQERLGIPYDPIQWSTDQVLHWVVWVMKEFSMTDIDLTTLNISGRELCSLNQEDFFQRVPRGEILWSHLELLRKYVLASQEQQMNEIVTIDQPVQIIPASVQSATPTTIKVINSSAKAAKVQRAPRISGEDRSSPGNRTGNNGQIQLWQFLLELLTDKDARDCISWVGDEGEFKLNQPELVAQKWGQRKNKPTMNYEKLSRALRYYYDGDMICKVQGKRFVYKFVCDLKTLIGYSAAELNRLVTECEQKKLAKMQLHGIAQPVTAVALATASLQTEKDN
Put shortly: as §1

The target of another assay is T4, ERG (Homo sapiens, UniProt P11308 1-479).
T4 sequence: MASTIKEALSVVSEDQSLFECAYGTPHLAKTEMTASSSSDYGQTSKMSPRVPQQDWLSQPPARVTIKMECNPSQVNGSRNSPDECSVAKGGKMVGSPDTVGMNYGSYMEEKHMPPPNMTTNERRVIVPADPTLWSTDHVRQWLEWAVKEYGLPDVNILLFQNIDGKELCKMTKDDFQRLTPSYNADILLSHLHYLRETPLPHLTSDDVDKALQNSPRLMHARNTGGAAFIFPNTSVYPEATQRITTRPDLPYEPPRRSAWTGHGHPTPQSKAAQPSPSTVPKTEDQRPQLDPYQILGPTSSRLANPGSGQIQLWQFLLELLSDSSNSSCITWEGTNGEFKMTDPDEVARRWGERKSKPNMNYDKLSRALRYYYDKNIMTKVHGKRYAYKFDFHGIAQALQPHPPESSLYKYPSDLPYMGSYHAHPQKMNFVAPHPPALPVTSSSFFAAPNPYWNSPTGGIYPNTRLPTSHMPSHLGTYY
Put shortly: as §1

Another assay concerns the target ELF1 (Homo sapiens, UniProt P32519 1-619). In short, it runs like this: as §1
The target of another assay is T5, EHF (Homo sapiens, UniProt Q9NZC4 1-300).
T5 sequence: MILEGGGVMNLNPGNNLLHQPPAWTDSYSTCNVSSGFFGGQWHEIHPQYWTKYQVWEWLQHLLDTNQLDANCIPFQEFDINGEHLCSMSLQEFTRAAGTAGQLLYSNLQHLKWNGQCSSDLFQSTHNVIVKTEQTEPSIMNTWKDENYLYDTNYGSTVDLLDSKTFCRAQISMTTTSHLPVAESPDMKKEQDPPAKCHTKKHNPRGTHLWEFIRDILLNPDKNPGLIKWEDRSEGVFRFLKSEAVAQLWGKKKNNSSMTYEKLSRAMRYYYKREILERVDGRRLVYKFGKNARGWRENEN
Put shortly:
as §1

The target of the next assay is SPIB (Homo sapiens, UniProt Q01892 1-262). Put shortly:
as §1

The target of another assay is T6, ELK3 (Homo sapiens, UniProt P41970 1-407).
T6 sequence: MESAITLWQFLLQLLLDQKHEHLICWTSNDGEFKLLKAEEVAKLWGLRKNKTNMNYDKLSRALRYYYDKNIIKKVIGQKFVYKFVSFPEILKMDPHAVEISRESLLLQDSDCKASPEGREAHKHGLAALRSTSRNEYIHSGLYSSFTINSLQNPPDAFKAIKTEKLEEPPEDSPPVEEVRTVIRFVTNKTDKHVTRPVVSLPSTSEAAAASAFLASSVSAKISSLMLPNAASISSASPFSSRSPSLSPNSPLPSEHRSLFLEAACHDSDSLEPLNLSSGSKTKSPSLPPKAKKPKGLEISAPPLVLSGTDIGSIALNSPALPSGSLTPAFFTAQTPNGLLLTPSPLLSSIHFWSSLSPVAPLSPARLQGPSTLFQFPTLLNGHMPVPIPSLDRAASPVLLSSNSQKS
In short, it runs like this:
as §1

The target in the next assay is T7, FEV (Homo sapiens, UniProt Q99581 1-238).
T7 sequence: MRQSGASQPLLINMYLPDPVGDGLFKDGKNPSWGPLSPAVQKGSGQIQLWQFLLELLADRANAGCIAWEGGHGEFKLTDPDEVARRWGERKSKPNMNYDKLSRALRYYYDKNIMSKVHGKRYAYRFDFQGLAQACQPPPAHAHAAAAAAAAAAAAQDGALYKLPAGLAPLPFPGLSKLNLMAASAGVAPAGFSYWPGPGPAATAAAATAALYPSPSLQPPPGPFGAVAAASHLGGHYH
Put shortly: as §1

A further assay concerns the target ETV5 (Homo sapiens, UniProt P41161 1-510). In short, it runs like this: as §1
In another assay the target is T8, SPIC (Homo sapiens, UniProt Q8N5J4 1-248).
T8 sequence: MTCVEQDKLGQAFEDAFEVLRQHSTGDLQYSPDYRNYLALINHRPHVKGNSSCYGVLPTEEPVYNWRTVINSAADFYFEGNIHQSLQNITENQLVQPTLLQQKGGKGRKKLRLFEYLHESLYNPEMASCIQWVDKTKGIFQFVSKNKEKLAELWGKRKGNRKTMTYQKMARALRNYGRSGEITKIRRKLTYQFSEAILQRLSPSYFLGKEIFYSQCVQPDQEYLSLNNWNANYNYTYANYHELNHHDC
In short, it runs like this: as §1

The next assay addresses ELF4 (Homo sapiens, UniProt Q99607 1-663). Put shortly:
as §1

The next assay addresses ETV1 (Homo sapiens, UniProt P50549 1-477). In short, it runs like this:
as §1

For a further assay, the target named is T9, ERF (Homo sapiens, UniProt P50548 1-548).
T9 sequence: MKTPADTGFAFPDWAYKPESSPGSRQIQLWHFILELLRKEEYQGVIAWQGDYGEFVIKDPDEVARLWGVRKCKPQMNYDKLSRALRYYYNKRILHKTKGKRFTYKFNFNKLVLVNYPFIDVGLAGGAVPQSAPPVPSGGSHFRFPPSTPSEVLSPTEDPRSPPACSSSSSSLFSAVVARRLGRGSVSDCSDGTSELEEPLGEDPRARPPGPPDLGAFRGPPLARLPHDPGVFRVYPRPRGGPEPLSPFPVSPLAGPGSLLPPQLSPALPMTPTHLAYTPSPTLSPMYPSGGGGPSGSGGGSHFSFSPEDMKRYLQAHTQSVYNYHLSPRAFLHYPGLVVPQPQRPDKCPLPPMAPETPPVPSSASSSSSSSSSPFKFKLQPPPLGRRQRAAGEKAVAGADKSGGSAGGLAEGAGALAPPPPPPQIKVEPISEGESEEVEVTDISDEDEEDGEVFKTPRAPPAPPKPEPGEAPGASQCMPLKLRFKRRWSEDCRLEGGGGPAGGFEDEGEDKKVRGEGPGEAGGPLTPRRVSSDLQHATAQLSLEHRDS
Put shortly:
as §1

A further assay addresses T10, ETV3L (Homo sapiens, UniProt Q6ZN32 1-361).
T10 sequence: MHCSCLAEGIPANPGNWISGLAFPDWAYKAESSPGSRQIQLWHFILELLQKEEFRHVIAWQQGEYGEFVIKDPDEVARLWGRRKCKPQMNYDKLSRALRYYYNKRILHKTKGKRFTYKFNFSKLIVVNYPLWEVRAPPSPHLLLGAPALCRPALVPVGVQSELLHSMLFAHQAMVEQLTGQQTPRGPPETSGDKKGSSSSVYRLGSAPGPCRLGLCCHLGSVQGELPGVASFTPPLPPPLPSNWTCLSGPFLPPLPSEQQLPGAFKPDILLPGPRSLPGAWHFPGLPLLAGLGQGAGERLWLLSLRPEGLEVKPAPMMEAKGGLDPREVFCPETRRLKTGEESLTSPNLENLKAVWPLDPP
In short, it runs like this: as §1

The target in another assay is T11, ETS2 (Homo sapiens, UniProt P15036 1-469).
T11 sequence: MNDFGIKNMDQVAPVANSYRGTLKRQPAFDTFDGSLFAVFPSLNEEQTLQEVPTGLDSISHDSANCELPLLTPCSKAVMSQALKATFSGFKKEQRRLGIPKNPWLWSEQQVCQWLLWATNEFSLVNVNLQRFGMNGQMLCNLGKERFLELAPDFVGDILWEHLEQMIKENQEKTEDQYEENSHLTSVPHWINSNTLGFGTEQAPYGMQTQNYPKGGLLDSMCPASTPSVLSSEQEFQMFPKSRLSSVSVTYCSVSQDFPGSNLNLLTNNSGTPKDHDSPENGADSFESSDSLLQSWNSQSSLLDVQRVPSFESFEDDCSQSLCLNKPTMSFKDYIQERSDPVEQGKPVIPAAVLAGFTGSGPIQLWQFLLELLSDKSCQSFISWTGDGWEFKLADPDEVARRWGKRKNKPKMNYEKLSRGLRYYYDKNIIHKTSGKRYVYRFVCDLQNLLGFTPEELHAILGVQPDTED
Put shortly:
as §1

The target of a further assay is T12, ELF5 (Homo sapiens, UniProt Q9UKW6-2 1-255).
T12 sequence: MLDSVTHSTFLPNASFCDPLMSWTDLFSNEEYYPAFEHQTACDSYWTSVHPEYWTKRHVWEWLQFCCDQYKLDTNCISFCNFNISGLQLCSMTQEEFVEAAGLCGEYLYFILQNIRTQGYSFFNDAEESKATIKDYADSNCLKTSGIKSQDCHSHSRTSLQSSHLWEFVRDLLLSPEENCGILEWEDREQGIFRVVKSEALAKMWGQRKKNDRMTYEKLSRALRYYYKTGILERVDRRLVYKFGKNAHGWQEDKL
Put shortly: as §1

In the next assay the target is T13, ETV3 (Homo sapiens, UniProt P41162-2 1-143).
T13 sequence: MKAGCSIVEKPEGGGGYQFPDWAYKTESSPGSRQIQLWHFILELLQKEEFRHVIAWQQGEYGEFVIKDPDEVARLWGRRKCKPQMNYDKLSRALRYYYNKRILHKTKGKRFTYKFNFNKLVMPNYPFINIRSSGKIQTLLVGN
Put shortly:
as §1

Another assay addresses ETV6 (Homo sapiens, UniProt P41212 1-452). Put shortly:
as §1

SPIB, sequence (Q01892 whole entry): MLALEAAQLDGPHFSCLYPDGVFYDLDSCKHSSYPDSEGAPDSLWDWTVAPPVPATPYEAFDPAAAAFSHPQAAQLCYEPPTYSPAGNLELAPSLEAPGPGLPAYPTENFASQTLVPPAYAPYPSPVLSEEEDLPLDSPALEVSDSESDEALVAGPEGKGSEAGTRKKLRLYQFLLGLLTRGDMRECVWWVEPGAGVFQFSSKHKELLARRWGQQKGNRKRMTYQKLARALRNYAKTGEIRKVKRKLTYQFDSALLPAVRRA
ELF1, sequence (P32519 whole entry): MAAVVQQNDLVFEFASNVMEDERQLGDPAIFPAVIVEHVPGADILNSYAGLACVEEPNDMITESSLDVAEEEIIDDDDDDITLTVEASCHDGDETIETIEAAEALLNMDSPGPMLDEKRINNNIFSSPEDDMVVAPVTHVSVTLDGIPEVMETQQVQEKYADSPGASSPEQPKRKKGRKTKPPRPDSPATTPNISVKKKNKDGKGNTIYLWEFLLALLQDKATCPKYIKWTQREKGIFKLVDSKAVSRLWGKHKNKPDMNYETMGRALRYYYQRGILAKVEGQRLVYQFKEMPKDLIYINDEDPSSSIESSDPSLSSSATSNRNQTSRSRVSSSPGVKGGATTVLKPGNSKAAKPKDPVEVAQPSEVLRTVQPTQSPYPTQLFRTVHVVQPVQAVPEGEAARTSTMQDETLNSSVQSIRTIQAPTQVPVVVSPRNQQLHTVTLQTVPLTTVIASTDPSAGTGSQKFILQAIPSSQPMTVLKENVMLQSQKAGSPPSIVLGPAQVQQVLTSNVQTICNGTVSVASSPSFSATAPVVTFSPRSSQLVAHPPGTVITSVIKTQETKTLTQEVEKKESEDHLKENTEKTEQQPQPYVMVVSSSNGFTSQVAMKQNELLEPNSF
ETV5, sequence (P41161 whole entry): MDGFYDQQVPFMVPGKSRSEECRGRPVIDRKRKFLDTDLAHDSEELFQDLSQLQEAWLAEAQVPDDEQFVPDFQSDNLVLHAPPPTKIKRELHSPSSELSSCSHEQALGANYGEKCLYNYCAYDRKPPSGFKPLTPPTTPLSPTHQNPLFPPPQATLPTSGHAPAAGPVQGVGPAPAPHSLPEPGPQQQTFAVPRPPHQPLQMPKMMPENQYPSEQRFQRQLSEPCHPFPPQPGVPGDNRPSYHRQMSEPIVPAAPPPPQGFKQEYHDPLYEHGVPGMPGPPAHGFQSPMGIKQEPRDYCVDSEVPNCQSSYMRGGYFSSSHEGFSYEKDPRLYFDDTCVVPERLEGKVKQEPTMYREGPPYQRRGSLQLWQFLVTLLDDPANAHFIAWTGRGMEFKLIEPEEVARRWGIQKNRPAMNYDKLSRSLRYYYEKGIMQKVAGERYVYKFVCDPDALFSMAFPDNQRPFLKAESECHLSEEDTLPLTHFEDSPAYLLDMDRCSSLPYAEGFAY
ETV6, sequence (P41212 whole entry): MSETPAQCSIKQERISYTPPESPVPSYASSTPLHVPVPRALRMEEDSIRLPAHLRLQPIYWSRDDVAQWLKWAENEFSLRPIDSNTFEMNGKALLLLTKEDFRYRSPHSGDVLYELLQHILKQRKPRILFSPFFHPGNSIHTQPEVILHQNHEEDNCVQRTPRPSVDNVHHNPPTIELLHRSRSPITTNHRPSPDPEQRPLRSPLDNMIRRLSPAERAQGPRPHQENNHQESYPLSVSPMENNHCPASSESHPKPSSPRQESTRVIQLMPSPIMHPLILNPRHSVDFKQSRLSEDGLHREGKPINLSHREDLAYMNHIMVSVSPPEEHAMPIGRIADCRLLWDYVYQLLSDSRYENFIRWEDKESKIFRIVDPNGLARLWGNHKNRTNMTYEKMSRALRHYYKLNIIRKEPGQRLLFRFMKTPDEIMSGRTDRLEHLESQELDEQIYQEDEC
ETV1, sequence (P50549 whole entry): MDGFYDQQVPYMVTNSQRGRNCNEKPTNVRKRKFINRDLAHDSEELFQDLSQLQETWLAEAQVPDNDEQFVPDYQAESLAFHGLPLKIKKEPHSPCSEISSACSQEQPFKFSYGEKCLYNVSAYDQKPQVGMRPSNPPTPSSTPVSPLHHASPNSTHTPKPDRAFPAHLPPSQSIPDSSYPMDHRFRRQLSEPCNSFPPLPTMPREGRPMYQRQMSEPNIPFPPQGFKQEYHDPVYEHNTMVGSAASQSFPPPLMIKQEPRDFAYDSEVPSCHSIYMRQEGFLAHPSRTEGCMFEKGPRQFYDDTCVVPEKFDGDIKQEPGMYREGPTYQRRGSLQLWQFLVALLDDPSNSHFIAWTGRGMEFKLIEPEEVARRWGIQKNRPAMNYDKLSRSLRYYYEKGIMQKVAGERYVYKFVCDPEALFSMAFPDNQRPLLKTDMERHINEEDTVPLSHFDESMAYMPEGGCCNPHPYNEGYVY
ELF4, sequence (Q99607 whole entry): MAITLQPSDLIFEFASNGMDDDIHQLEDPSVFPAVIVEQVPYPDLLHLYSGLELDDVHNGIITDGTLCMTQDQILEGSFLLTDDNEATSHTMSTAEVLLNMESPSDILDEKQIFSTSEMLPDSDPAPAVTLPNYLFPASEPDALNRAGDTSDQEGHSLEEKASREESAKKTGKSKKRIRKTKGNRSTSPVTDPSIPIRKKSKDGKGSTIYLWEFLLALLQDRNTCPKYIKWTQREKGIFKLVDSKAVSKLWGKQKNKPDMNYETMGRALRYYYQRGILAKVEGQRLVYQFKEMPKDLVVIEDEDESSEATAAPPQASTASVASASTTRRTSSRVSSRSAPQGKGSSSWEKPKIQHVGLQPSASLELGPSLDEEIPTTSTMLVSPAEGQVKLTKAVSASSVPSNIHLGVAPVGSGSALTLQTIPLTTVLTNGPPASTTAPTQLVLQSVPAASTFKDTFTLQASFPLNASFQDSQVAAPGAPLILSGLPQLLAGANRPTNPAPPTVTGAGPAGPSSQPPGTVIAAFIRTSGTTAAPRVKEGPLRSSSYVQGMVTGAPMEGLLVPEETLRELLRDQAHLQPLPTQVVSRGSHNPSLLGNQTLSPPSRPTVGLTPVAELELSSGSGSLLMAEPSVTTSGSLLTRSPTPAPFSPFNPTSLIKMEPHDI

CGCCCG: the binding signal with FLI1 was 1.28 fold enrichment (6-mer frequency, TF over GST control); in the assay with ELK1, 1.2 fold enrichment (6-mer frequency, TF over GST control); with GABPA it was 1.07 fold enrichment (6-mer frequency, TF over GST control); with ERG it was 1.14 fold enrichment (6-mer frequency, TF over GST control); in the assay with ELF1, 1.18 fold enrichment (6-mer frequency, TF over GST control); in the assay with EHF it was 1.11 fold enrichment (6-mer frequency, TF over GST control). Also, the binding signal in the assay with SPIB was 1.2 fold enrichment (6-mer frequency, TF over GST control); with ELK3, 1.15 fold enrichment (6-mer frequency, TF over GST control); with FEV, 1.14 fold enrichment (6-mer frequency, TF over GST control); with ETV5, 1.06 fold enrichment (6-mer frequency, TF over GST control); with SPIC it was 1.17 fold enrichment (6-mer frequency, TF over GST control); with ELF4 it was 1.11 fold enrichment (6-mer frequency, TF over GST control). The binding signal in the assay with ETV1 was 1.13 fold enrichment (6-mer frequency, TF over GST control); with ERF, 1.09 fold enrichment (6-mer frequency, TF over GST control); with ETV3L it was 1.26 fold enrichment (6-mer frequency, TF over GST control); with ETS2, 1.09 fold enrichment (6-mer frequency, TF over GST control); with ELF5, 1.16 fold enrichment (6-mer frequency, TF over GST control); with ETV3 it was 1.3 fold enrichment (6-mer frequency, TF over GST control). Moreover, the binding signal with ETV6 is 1.02 fold enrichment (6-mer frequency, TF over GST control).
